Most compounds without a hit are left out; they make up all but 9.2% or so of the library.
ELG1 repair inh: inhibitors of ELG1-dependent DNA repair in HEK293T cells; AID 504467; Potency, µM (titrated, usually from 46.1 µM), without a hit: at the highest dose activity change, negative = inhibition, usual class: inhibitors; HEK293T ELG1-luciferase reporter, luminescence, 16 h; DNA damage induced by 5-fluorouridine; 330,000 compounds, 2.3% hits; note: % is set by controls: 0 for no effect and ±100 for the full control effect; nearly all actives have a fitted effect of over 55% in size
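Cells (2,000 per well) received 5-fluorouridine plus test compound or DMSO and were incubated 16 hr at 37 °C, 5% CO2. Luciferase activity was read by luminescence 30 min after ONE-Glo addition; signal suppression marked inhibition of damage-induced ELG1 function.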
SMN2 splice enh: increases expression of the SMN2 splice variant; HEK293 SMN2-luciferase splicing reporter, luminescence, 30-36 h; Potency, µM (doses to about 46.1 µM), inactives show at the top dose activity change, positive = activation, hits mostly activators; 210,000 compounds, 2.8% hits; note: % of control where 0% means no effect; nearly all actives have a fitted effect of over 55% in size
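HEK293 cells carry an SMN2 […]–luciferase reporter in which exon 7 inclusion puts luciferase in frame. Cells were plated 10-12 h before compound addition, then incubated 30-36 h at 37C. ONE-Glo luminescence was read; sodium butyrate at 4.5 mM final served as control.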
Rab9 prom act: activators of Rab9 promoter; AID 485297; 320,000 compounds, 2.8% hits; Huh7 Rab9 promoter-luciferase reporter, luminescence, 24 h; Potency, µM (doses to about 9.22 µM), inactives show at the top dose activation, negative = inhibition, actives largely listed as activators; note: % of control where 0% means no effect; nearly all actives have a fitted effect of over 60% in size
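Using Huh7 cells stably transfected with Rab9 promoter–luciferase, compounds were incubated 24 h at 37 °C, 5% CO2; luciferase luminescence was read 10 min after reagent addition.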
ELG1 genotoxic: induces genotoxicity in HEK293T cells with luciferase-tagged ELG1; AID 504466; Potency, µM (series often up to 46 µM), inactives show top-dose activity change, positive = activation, hits mostly activators; HEK293T ELG1-luciferase reporter, luminescence, 16 h; 330,000 compounds, 1.3% hits; note: % of control where 0% means no effect; nearly all actives have a fitted effect of over 60% in size
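HEK293T cells expressing luciferase-tagged ELG1 were exposed to compound or DMSO vehicle for 16 hr at 37 °C and 5% CO2. Luciferase activity was then measured with ONE-Glo after 30 min at room temperature.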
FLuc modulator: counter-screen for miR-21 project: firefly luciferase inhibitors or activators | P08659 | purified FLuc, Km substrates, luminescence inhibition | Potency, µM (doses to about 57.5 µM), for inactives: at the highest dose activity change, negative = inhibition, actives largely listed as inhibitors | 360,000 compounds, 6.9% hits;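 note: plate controls were vehicle for no effect and reference inhibitor for full effect; nearly all actives have a fitted effect of over 55% in size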
Target sequence (P08659 whole entry, looked up): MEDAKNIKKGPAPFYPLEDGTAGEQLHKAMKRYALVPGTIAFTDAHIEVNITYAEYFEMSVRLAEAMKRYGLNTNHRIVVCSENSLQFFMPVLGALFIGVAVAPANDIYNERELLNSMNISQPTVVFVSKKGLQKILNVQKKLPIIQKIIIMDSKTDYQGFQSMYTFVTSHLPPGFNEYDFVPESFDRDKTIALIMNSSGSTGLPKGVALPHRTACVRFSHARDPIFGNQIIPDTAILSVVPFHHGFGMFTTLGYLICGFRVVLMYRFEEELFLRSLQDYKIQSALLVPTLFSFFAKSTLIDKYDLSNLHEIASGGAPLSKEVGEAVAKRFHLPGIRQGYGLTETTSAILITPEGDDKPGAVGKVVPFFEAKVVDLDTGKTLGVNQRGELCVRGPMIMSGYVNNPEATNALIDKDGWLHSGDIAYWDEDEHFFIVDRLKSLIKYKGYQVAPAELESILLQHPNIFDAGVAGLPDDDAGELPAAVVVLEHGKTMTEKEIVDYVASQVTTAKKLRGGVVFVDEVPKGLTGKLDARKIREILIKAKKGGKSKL
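Biochemical qHTS of compounds, final roughly 60 µM downward over six points, against 10 nM purified firefly luciferase using Km concentrations of substrates (10 uM D-luciferin, 10 uM ATP) in Tris acetate pH 7.5 buffer; luminescence output.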
NPC1 prom act: activators of NPC1 promoter; Huh7 NPC1 promoter luciferase reporter, 24 h; Potency, µM (top dose mostly 9.22 µM), inactives show top-dose activation, most hits filed as activators; 320,000 compounds, 2.4% hits; note: % of control where 0% means no effect; nearly all actives have a fitted effect of over 60% in size
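Huh7 cells stably carrying NPC1 promoter–luciferase, plated in Opti-MEM with 10% FBS for 2 h, were exposed to compound in DMSO for 24 h at 37 °C; luciferase reagent was added for 10 min and luminescence read.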
Starred values were filed as active, the others as inactive; [ ] = dose if it differs, or a comment. Calls come from the whole dose curve; as a rule, active = well fitted curve in the direction sought with a large enough effect; inconclusive = small, poorly fitted or top-dose-only effect, or another doubt; inactive = no such curve, though single readings can be large; an effect the other way counts as inactive or inconclusive. Potency is the fitted concentration of half-maximal effect.

CCCCn1c(=O)c2oc3ccccc3c2n(CC(=O)Nc2cccc(Cl)c2)c1=O was read as FLuc modulator -4%.
`CC(=O)c1ccc(NC(=O)c2c3c(nc4ccccc24)C(=O)N(C2CCCCC2)C3)cc1` gave FLuc modulator -6%.
For Cc1ccc(S(=O)(=O)N2CCCCC2)cc1NC(=O)Cc1c[nH]c2ccccc12 the results were ELG1 repair inh -20%, SMN2 splice enh -27%, Rab9 prom act -4%, ELG1 genotoxic -4%, FLuc modulator 5% and NPC1 prom act -3%.
COc1cccc(N2CCN(C(=O)CCCCCNc3nc(=S)[nH]c4ccccc34)CC2)c1 was read as ELG1 repair inh 18µM*, SMN2 splice enh -49%, Rab9 prom act -16%, ELG1 genotoxic -15%, FLuc modulator -10% and NPC1 prom act 0%.
For C=CCOC(=O)c1ccc(N2CCN(c3ccccc3)CC2)nc1 the results were ELG1 repair inh inconclusive, Rab9 prom act 21%, ELG1 genotoxic 4%, FLuc modulator 17µM* and NPC1 prom act 23%.
`O=C(COc1ccccc1)Nc1ccccc1C(=O)OCc1cc(=O)n2nc(C3CC3)sc2n1` gave FLuc modulator 21µM*.
COc1ccc(NC(=O)c2onc(C)c2Cl)cc1 was read as ELG1 repair inh inconclusive, Rab9 prom act 3.2µM*, ELG1 genotoxic inconclusive, FLuc modulator 15µM* and NPC1 prom act 3.5µM*.
Screening Brc1ccc2cccnc2c1 returned ELG1 repair inh 0%, SMN2 splice enh 0%, Rab9 prom act 1%, ELG1 genotoxic -1%, FLuc modulator 1% and NPC1 prom act 0%.
Screening CCOC(=O)CSc1nnc(-c2ccc(Cl)cc2Cl)o1 returned ELG1 repair inh 20%, SMN2 splice enh -1%, Rab9 prom act -2%, ELG1 genotoxic 9%, FLuc modulator 8.5µM* and NPC1 prom act 1%.
For COc1ccc(Cl)cc1NC(=O)c1c(NCc2cccs2)sc2c1CCCC2 the results were FLuc modulator -18%.
`CCOc1ccc(CNCCN2CCCC2)cc1` gave ELG1 repair inh 0%, Rab9 prom act -8%, ELG1 genotoxic -6%, FLuc modulator 6% and NPC1 prom act 1%.
Screening c1ccc(-c2csc(N3CCN(c4ccccn4)CC3)n2)cc1 returned ELG1 repair inh inconclusive, SMN2 splice enh -28%, Rab9 prom act inconclusive, ELG1 genotoxic -14%, FLuc modulator 11µM* and NPC1 prom act inconclusive.
For O=C(NCC1COc2ccccc2O1)c1cc(S(=O)(=O)N2CCOCC2)c(Cl)cc1Cl (stereo not drawn) the results were ELG1 repair inh 18µM*, Rab9 prom act -6%, ELG1 genotoxic -8%, FLuc modulator -2% and NPC1 prom act 3%.
`O=C(O)c1ccc(NC(=O)c2ccccc2NC(=O)c2ccccc2Cl)cc1` gave ELG1 repair inh 10%, Rab9 prom act -2%, ELG1 genotoxic 1%, FLuc modulator 19µM* and NPC1 prom act -2%.
CCOC(=O)c1cccc(NC(=O)CSc2ncc3c(n2)-c2ccc(Cl)cc2N(Cc2ccccc2)S3(=O)=O)c1 was read as FLuc modulator -7%.
Screening COc1ccc2c(c1OC)C(=O)N(c1cccc(NC(C)=O)c1)C2 returned ELG1 repair inh inconclusive, Rab9 prom act 21%, ELG1 genotoxic inconclusive, FLuc modulator 11µM* and NPC1 prom act 14%.
`CC1CCCCN1S(=O)(=O)c1ccc2[nH]c(=O)cc(C(=O)NCCCN3CCCCCC3)c2c1` (stereo not drawn) gave ELG1 repair inh 6%, Rab9 prom act -2%, ELG1 genotoxic -1%, FLuc modulator 0% and NPC1 prom act 2%.
O=C(O)c1ccc(CNCc2ccccc2Cl)s1 was read as SMN2 splice enh -2% and FLuc modulator -17%.
Screening CC(C)c1cc(C(=O)N2CCCC(N3CCN(c4ccc(F)cc4)CC3)C2)n(C)n1 (stereo not drawn) returned ELG1 repair inh inconclusive, Rab9 prom act -9%, ELG1 genotoxic -1%, FLuc modulator 2% and NPC1 prom act -4%.
Screening O=C(Nc1nc2ccccc2[nH]1)C12CC3CC(CC(C3)C1)C2 returned ELG1 repair inh inconclusive, SMN2 splice enh 14µM*, Rab9 prom act 2.8µM*, ELG1 genotoxic inconclusive, FLuc modulator 3.4µM* and NPC1 prom act 2µM*.
For Cc1cccc(N(C)S(=O)(=O)c2c(C)[nH]c(C)c2C(=O)N2CCCC2)c1 the results were ELG1 repair inh 1%, Rab9 prom act -4%, ELG1 genotoxic 0%, FLuc modulator 7% and NPC1 prom act 1%.
For O=C(N/N=C\c1ccccc1OCc1ccccc1)c1ccco1 the results were ELG1 repair inh 17%, SMN2 splice enh 9%, Rab9 prom act 0%, ELG1 genotoxic -1%, FLuc modulator 21µM* and NPC1 prom act -1%.
`CCOc1c(Nc2ccc(C(C)C)cc2)c(=O)c1=O` gave ELG1 repair inh 7%, Rab9 prom act 1%, ELG1 genotoxic 1%, FLuc modulator 13µM* and NPC1 prom act -2%.
Screening CCn1nc(C)c2c(-c3ccccc3)cc(=O)n(C(C)C(=O)NCc3ccc(C)cc3)c21 (stereo not drawn) returned FLuc modulator -12%.
Screening COC(=O)c1sccc1NC(=O)Nc1ccccc1C returned ELG1 repair inh 9%, Rab9 prom act -6%, ELG1 genotoxic 12%, FLuc modulator 4% and NPC1 prom act -7%.
For O=C(O)c1cc(S(=O)(=O)NC(CO)C(O)c2ccc([N+](=O)[O-])cc2)ccc1Br (stereo not drawn) the results were ELG1 repair inh 6%, Rab9 prom act -1%, ELG1 genotoxic 1%, FLuc modulator -2% and NPC1 prom act -3%.
`CCOC(=O)C1CSC(Cc2ccc(OCc3ccc([N+](=O)[O-])cc3)cc2)N1` (stereo not drawn) gave SMN2 splice enh 13µM*.
Screening O=[N+]([O-])c1ccccc1S(=O)(=O)Nc1cccc(S(=O)(=O)N2CCCC2)c1 returned ELG1 repair inh 13% and ELG1 genotoxic 0%.

Compound activity (PubChem BioAssay)
